Data from the supplement of paper PMC10515830.
Structures can show the parent of a compound that is named as a salt.

Assays:
Settings in all cases: 10 µM; exposure time 6 h
[1] = tested on: Danio rerio larvae (5 dpf); test: difference in excitability vs DMSO (percentage points); higher = more excitable than DMSO
Procedure, shortened: (§1)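 Library compounds were tested at 10 µM final in 100 µL egg water on wild-type 5 dpf zebrafish larvae in 96-well plates for 6 h, with 48 larvae per compound. After 3 h, plates at 28.5 ℃ were imaged every 6 s during a 3-h run of moving lines and 100 ms, 400Hz tones. Behaviours were quantified by Z-LaP Tracker and reported as the compound mean less the vehicle control mean, in percentage points.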

[2] = tested on: Danio rerio larvae (5 dpf); test: difference in startle response vs DMSO (percentage points); higher = stronger startle than DMSO
Procedure, shortened: as §1

[3] = tested on: Danio rerio larvae (5 dpf); test: difference in activity during first hour vs DMSO (percentage points); higher = more activity than DMSO
Procedure, shortened: as §1

[4] = tested on: Danio rerio larvae (5 dpf); test: difference in habituation to acoustic stimuli vs DMSO (percentage points); higher = more habituation than DMSO
Procedure, shortened: as §1

[5] = tested on: Danio rerio larvae (5 dpf); test: difference in combined optomotor response to red, green and blue moving lines vs DMSO (percentage points); higher = stronger optomotor response than DMSO
Procedure, shortened: as §1

Row | SMILES | difference in excitability [1] | difference in startle response [2] | difference in activity during first hour [3] | difference in habituation to acoustic stimuli [4] | difference [5]
1 | CO[C@H]1/C=C/O[C@@]2(C)Oc3c(C)c(O)c4c(c3C2=O)C2=NC3(CCN(CC(C)C)CC3)NC2=C(NC(=O)/C(C)=C\C=C\[C@H](C)[C@H](O)[C@@H](C)[C@@H](O)[C@@H](C)[C@H](OC(C)=O)[C@@H]1C)C4=O [Rifabutin] | 10.6 | -5.26 | 2.31 | 3.31 | 3.55
2 | Cc1[nH]c(=O)c(C#N)cc1-c1ccncc1 [Milrinone] | -4.22 | -1.03 | 2.14 | 0.444 | 8.34
3 | CCCCC[C@](C)(O)/C=C/[C@@H]1[C@@H](C/C=C\CCCC(=O)O)[C@@H](O)C[C@H]1O [15(S)-15-methyl Prostaglandin F2α] | 1.12 | 0.545 | 22.8 | 1.43 | 5.47
4 | O=C1NC(c2ccccc2)(c2ccccc2)C(=O)N1COP(=O)(O)O [Fosphenytoin (sodium salt)] | 1.33 | 6.03 | -3.5 | 3.61 | 0.0516
5 | Cc1ccc(Nc2nccc(N(C)c3ccc4c(C)n(C)nc4c3)n2)cc1S(N)(=O)=O [Pazopanib] | 3.47 | -4.32 | -7.88 | 0.185 | 1.79
6 | Nc1ccn([C@@H]2O[C@H](CO)[C@@H](O)[C@@H]2O)c(=O)n1 [Cytarabine] | 1.17 | -0.992 | -3.96 | -4.77 | 3.66
7 | CNC1(C)C2CCC(C2)C1(C)C (stereo not given) [Mecamylamine (hydrochloride)] | 3.59 | -1.88 | -1.28 | -4.36 | 11.1
8 | C[C@@H]1CCN(C(=O)CC#N)C[C@@H]1N(C)c1ncnc2[nH]ccc12 | -2.24 | -4.49 | -6.58 | -6.59 | 6.98
9 | CO/N=C(\C(=O)N[C@@H]1C(=O)N2C(C(=O)[O-])=C(C[N+]3(C)CCCC3)CS[C@H]12)c1csc(N)n1 [Cefepime (hydrochloride hydrate)] | 1.19 | -0.767 | 1.35 | 1.3 | -1.46
10 | O=C1Nc2ccc(Cl)cc2[C@@](C#CC2CC2)(C(F)(F)F)O1 [Efavirenz] | 10.7 | -10.7 | -17.8 | -12.8 | -17.4
11 | CC(C)Cc1ccc(C(C)C(=O)O)cc1 (racemic) [(±)-Ibuprofen] | 15.5 | -4.17 | -2.46 | 3.85 | 6.34
12 | COc1ccc(CC2c3cc(OC)c(OC)cc3CC[N+]2(C)CCC(=O)OCCCCCOC(=O)CC[N+]2(C)CCc3cc(OC)c(OC)cc3C2Cc2ccc(OC)c(OC)c2)cc1OC (stereo not given) [Atracurium (besylate)] | 5.62 | -4.13 | -9.46 | -3.02 | -3.83
13 | Cn1c(=O)c2c(ncn2C)n(C)c1=O [Caffeine] | 5.33 | 2.45 | 2.64 | 7.15 | 4.07
14 | CC(C)CN(C[C@@H](O)[C@H](Cc1ccccc1)NC(=O)O[C@H]1CCOC1)S(=O)(=O)c1ccc(N)cc1 [Amprenavir] | -3.12 | -6.45 | 6.71 | 0.569 | 7.88
15 | CNS(=O)(=O)Cc1ccc2[nH]cc(CCN(C)C)c2c1 [Sumatriptan (succinate)] | 7.61 | 3.38 | -12.9 | 5.35 | -4.54
16 | CCCN1CCCC[C@H]1C(=O)Nc1c(C)cccc1C [(-)-Ropivacaine (hydrochloride hydrate)] | -4.41 | -2.15 | 7.62 | -1.06 | 1.37
17 | N=C(N)NCCCC[C@@H]1NC(=O)CCSSC[C@@H](C(N)=O)NC(=O)[C@@H]2CCCN2C(=O)[C@H](Cc2c[nH]c3ccccc23)NC(=O)[C@H](CC(=O)O)NC(=O)CNC1=O [Eptifibatide] | 10.9 | 3.19 | 5.64 | -3.64 | 2.85
18 | c1cc(CN2CCCNCCNCCCNCC2)ccc1CN1CCCNCCNCCCNCC1 [Plerixafor (hydrochloride hydrate)] | 11.6 | -7.66 | -16 | -5.73 | -15.1
19 | CCc1c(C)[nH]c2c1C(=O)C(CN1CCOCC1)CC2 (stereo not given) [Molindone (hydrochloride)] | 4.99 | -3.27 | -7.67 | -1.62 | -2.83
20 | Clc1ccc(COC(Cn2ccnc2)c2ccc(Cl)cc2Cl)cc1 (stereo not given) [Econazole (nitrate)] | 7.22 | -9.26 | -22.1 | -11.9 | -16.9
21 | CCCN[C@H]1CCc2nc(N)sc2C1 [(S)-Pramipexole (hydrochloride)] | 6.47 | -2.57 | -10.9 | 5.7 | 0.342
22 | O=c1[nH]c(=O)n([C@H]2C[C@H](O)[C@@H](CO)O2)cc1F [Floxuridine] | 5.02 | -2.11 | 5.28 | -3.55 | 1.72
23 | Cc1cccc(Nc2ccccc2C(=O)O)c1C [Mefenamic Acid] | 6.54 | -1.5 | -5.95 | -12.8 | -15.5
24 | COc1ccc(-n2nc(C(N)=O)c3c2C(=O)N(c2ccc(N4CCCCC4=O)cc2)CC3)cc1 [Apixaban] | -0.692 | -6.58 | 1.99 | 4.29 | 10.4
25 | C#C[C@]1(O)CC[C@H]2[C@@H]3CCC4=Cc5oncc5C[C@]4(C)[C@H]3CC[C@@]21C [Danazol] | 6.6 | -7.24 | -23.6 | -10.4 | -17.8

Row | SMILES | difference in excitability [1] | difference in startle response [2] | difference in activity during first hour [3] | difference in habituation to acoustic stimuli [4] | difference [5]
26 | CNC(=O)c1cnn(-c2nc(N)c3ncn([C@@H]4O[C@H](CO)[C@@H](O)[C@H]4O)c3n2)c1 [Regadenoson] | -3.36 | 0.153 | 6.41 | -0.999 | 3.31
27 | O=C1CCc2ccc(OCCCCN3CCN(c4cccc(Cl)c4Cl)CC3)cc2N1 [Aripiprazole] | 14.5 | 5.72 | 12.4 | -8.81 | -3.23
28 | CCOC(=O)[C@H](CCc1ccccc1)N[C@@H](C)C(=O)N1[C@H](C(=O)O)C[C@@H]2CCC[C@@H]21 [Ramipril] | -5.85 | -2.41 | 5.42 | -0.379 | 7.67
29 | Cc1c(OCC(F)(F)F)ccnc1C[S+]([O-])c1nc2ccccc2[nH]1 (stereo not given) [Lansoprazole] | 8.61 | -2.87 | 1.57 | -2.95 | 6.61
30 | Cn1ccnc1S [Methimazole] | -1.48 | 3.48 | -0.609 | 0.155 | 3.45
31 | CN(CCOc1ccc(CC2SC(=O)NC2=O)cc1)c1ccccn1 (stereo not given) [Rosiglitazone (maleate)] | 10.7 | -3.19 | 10.3 | -2.4 | -0.752
32 | CCCCCCCCCCC[C@@H](C[C@@H]1OC(=O)[C@H]1CCCCCC)OC(=O)[C@H](CC(C)C)NC=O [Orlistat] | 0.283 | 0.288 | 10.8 | 3.74 | 2.67
33 | CC(=O)Oc1ccccc1C(=O)Nc1ncc([N+](=O)[O-])s1 [Nitazoxanide] | 12.9 | -13.9 | -14.8 | -12.4 | -17.8
34 | CN(Cc1cnc2nc(N)nc(N)c2n1)c1ccc(C(=O)N[C@@H](CCC(=O)O)C(=O)O)cc1 [Methotrexate (hydrate)] | 9.03 | 7.54 | -9.02 | -0.271 | 3.11
35 | CN(C)[C@@H]1C(O)=C(C(N)=O)C(=O)[C@@]2(O)C(O)=C3C(=O)c4c(O)ccc(Cl)c4[C@@H](O)[C@H]3C[C@@H]12 [Demeclocycline (hydrochloride)] | 12.9 | -2.29 | 4.59 | 7.81 | 2.94
36 | CN(C)CCCN1c2ccccc2CCc2ccc(Cl)cc21 [Clomipramine (hydrochloride)] | 0.766 | 1.97 | -14.9 | -3.04 | -3.76
37 | CC(CCc1ccc(O)cc1)NCCc1ccc(O)c(O)c1 (stereo not given) [Dobutamine (hydrochloride)] | 10.9 | 6.81 | -2.65 | 12 | 13.9
38 | Cn1c(=O)c2[nH]cnc2n(C)c1=O [Aminophylline] | 4.39 | 0.67 | 2.88 | -3.14 | 8.05
39 | CN1CCN(C2=Nc3ccccc3Oc3ccc(Cl)cc32)CC1 [Loxapine (succinate)] | 20.5 | -13.4 | 43.6 | -11 | -0.239
40 | CN1CCCC(n2nc(Cc3ccc(Cl)cc3)c3ccccc3c2=O)CC1 (stereo not given) [Azelastine (hydrochloride)] | 19.9 | 1.87 | -5.88 | -2.38 | 3.47
41 | CC(=O)Oc1ccccc1C(=O)O [Aspirin] | -1 | 2.44 | 2.02 | 1.42 | 2.52
42 | CCCc1nc2c(C)cc(-c3nc4ccccc4n3C)cc2n1Cc1ccc(-c2ccccc2C(=O)O)cc1 [Telmisartan] | 14.6 | -11.8 | 9.61 | -3.85 | -8.32
43 | COc1cc2nc(N3CCN(C(=O)c4ccco4)CC3)nc(N)c2cc1OC [Prazosin (hydrochloride)] | 20.4 | 2.07 | 11.2 | -7.66 | 6.47
44 | OB1OCc2cc(F)ccc21 | 13.7 | -1.36 | -11.7 | 2.38 | 4.85
45 | Cc1ncc(CO)c(CO)c1O [Pyridoxine] | -7.67 | 5.43 | 7.49 | 4.31 | 4.65
46 | CC(CCc1ccccc1)NCC(O)c1ccc(O)c(C(N)=O)c1 (stereo not given) [Labetalol (hydrochloride)] | 3.49 | 0.137 | 5.09 | 3.73 | -2.36
47 | CCC(C)(C)C(=O)O[C@H]1C[C@@H](C)C=C2C=C[C@H](C)[C@H](CC[C@@H]3C[C@@H](O)CC(=O)O3)[C@H]21 [Simvastatin] | 6.26 | -2.42 | 9.76 | 1.77 | 2.53
48 | Clc1ccc2c(c1)C(N1CCNCC1)=Nc1ccccc1O2 [Amoxapine] | 6.07 | -0.987 | 35.7 | -1.72 | 12.4
49 | CC(c1cc2ccccc2s1)N(O)C(N)=O (stereo not given) [Zileuton] | 3.87 | -0.493 | -3.58 | -0.832 | 6
